In the supplement of paper PMC12350171:
Structures can show the parent of a compound that is named as a salt.

How the values were obtained:
Conditions in all cases: 20 µM
[1] = test system: Haemophilus parainfluenzae; assay: growth AUC normalised to DMSO control (fraction of control); higher = less growth inhibition, active = hit call of the paper
Method in brief: (§1)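 Three biological replicates were carried out, with OD578 read hourly for 24 h. Before inoculation at a starting OD578 of 0.01, pathogens were passaged anaerobically twice; plates were pre-reduced mGAM containing 20 μM compound and 1% DMSO, sealed with breathable membranes, and the Haemophilus parainfluenzae medium carried added hemin and NAD. Area under each growth curve was calculated by the trapezoidal rule up to the exponential-to-stationary transition and normalised to DMSO controls on the same plate.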

[2] = test system: Salmonella enterica typhimurium; assay: as above
Method in brief: as §1

Shigella flexneri = assay: as above
Method in brief: as §1

Vibrio cholerae = assay: as above
Method in brief: as §1

[3] = test system: Yersinia pseudotuberculosis; assay: as above
Method in brief: as §1

P. vulgatus RND KO = assay: growth AUC normalised to DMSO control (median) (fraction of control); higher = less growth inhibition, active = hit call of the paper
Method in brief: (§2)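 Strains were passaged twice overnight without oxygen, then grown in mGAM in 96-well plates with each approved-drug library compound at 20 μM and 1% DMSO, starting at OD578 0.01. OD578 was read hourly for 24 h inside an anaerobic incubator. Curves were truncated at entry into stationary phase, and the trapezoidal-rule area under the curve was normalised to same-plate vehicle wells. The value is the median across three biological replicates.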

P. vulgatus WT = assay: as above
Method in brief: as §2

[4] = test system: S. enterica typhimurium WT; assay: as above
Method in brief: as §2

[5] = test system: S. enterica typhimurium tolC KO; assay: as above
Method in brief: as §2

Measured: growth AUC normalised to DMSO control
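For growth AUC normalised to DMSO control (median) in this document: active when median AUC fell below 0.1.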

c1ccc2c(c1)OCC(C1=NCCN1)O2 (configuration not stated) [Idazoxan hydrochloride]
inactive: [1] 1.01 | [2] 1.02 | Shigella flexneri 1.02 | Vibrio cholerae 1.02 | [3] 0.982 | P. vulgatus RND KO 0.997 | P. vulgatus WT 0.98 | [4] 0.999 | [5] 0.998

C=C1C[C@@H]2[C@H](CC[C@]3(C)C(=O)CC[C@@H]23)[C@@]2(C)C=CC(=O)C=C12 [Exemestane]
inactive: [1] 0.967 | [2] 0.985 | Shigella flexneri 0.953 | Vibrio cholerae 0.964 | [3] 1 | P. vulgatus RND KO 0.978 | P. vulgatus WT 0.969 | [4] 0.996 | [5] 0.935

C[C@@H]1CN([C@H]2CC[C@](C#N)(c3ccc(F)cc3)CC2)CC[C@]1(C(=O)O)c1ccccc1 [Levocabastine hydrochloride]
inactive: [1] 1.02 | [2] 1 | Shigella flexneri 1.02 | [3] 0.997 | P. vulgatus RND KO 0.989 | P. vulgatus WT 1.05 | [4] 0.997 | [5] 1.01
active: Vibrio cholerae 0.239

C[C@]12CC[C@H](O)C[C@H]1CC[C@@H]1[C@@H]2C[C@@H](O)[C@]2(C)[C@@H](C3=CC(=O)OC3)CC[C@]12O [Digoxigenin]
inactive: [1] 1.01 | [2] 1.03 | Shigella flexneri 0.999 | Vibrio cholerae 1.03 | [3] 0.998 | P. vulgatus RND KO 0.998 | P. vulgatus WT 1.04 | [4] 1.01 | [5] 1

COc1ccc(CN2CCNCC2)c(OC)c1OC [Trimetazidine dihydrochloride]
inactive: [1] 1.02 | [2] 0.989 | Shigella flexneri 1.03 | Vibrio cholerae 1.02 | [3] 1.01 | P. vulgatus RND KO 1.01 | P. vulgatus WT 1.01 | [4] 0.997 | [5] 0.994

C=C1CC[C@@]2(O)[C@H]3Cc4ccc(O)c5c4[C@@]2(CCN3CC2CC2)[C@H]1O5 [Nalmefene hydrochloride]
inactive: [1] 0.969 | [2] 1.01 | Shigella flexneri 1.03 | Vibrio cholerae 1.02 | [3] 1.03 | P. vulgatus RND KO 1 | P. vulgatus WT 1.03 | [4] 1 | [5] 1.01

C1CCc2nnnn2CC1 [Pentylenetetrazole]
inactive: [1] 1.01 | [2] 0.978 | Shigella flexneri 1.01 | Vibrio cholerae 1.04 | [3] 0.976 | P. vulgatus RND KO 1.03 | P. vulgatus WT 1.06 | [4] 1 | [5] 0.986

CCC(=O)O[C@H]1CC[C@H]2[C@@H]3CCC4=CC(=O)CC[C@]4(C)[C@H]3CC[C@]12C [Testosterone propionate]
inactive: [1] 1.06 | [2] 1.02 | Shigella flexneri 1.03 | Vibrio cholerae 1.04 | [3] 0.989 | P. vulgatus RND KO 1 | P. vulgatus WT 1.01 | [4] 1.02 | [5] 0.911

C[N+](C)(C)CCCCCCCCCC[N+](C)(C)C [Decamethonium bromide]
inactive: [1] 1.03 | [2] 1 | Shigella flexneri 1.03 | Vibrio cholerae 1.07 | [3] 1 | P. vulgatus RND KO 0.997 | P. vulgatus WT 1.07 | [4] 1.01 | [5] 1

COc1cc([C@@H]2c3cc4c(cc3[C@H](O)[C@H]3COC(=O)[C@H]23)OCO4)cc(OC)c1OC [Podophyllotoxin]
inactive: [1] 1.04 | [2] 0.999 | Shigella flexneri 0.999 | Vibrio cholerae 1.02 | [3] 1.01 | P. vulgatus RND KO 1 | P. vulgatus WT 1.02 | [4] 0.998 | [5] 0.996

CN(C)C(=O)Oc1ccc[n+](C)c1 [Pyridostigmine iodide]
inactive: [1] 0.994 | [2] 1 | Shigella flexneri 1.03 | Vibrio cholerae 1.02 | [3] 0.992 | P. vulgatus RND KO 1 | P. vulgatus WT 1.03 | [4] 1.01 | [5] 0.991

O=C(CCCN1CCC(n2c(=O)[nH]c3ccccc32)CC1)c1ccc(F)cc1 [Benperidol]
inactive: [1] 1.03 | [2] 0.981 | Shigella flexneri 0.998 | Vibrio cholerae 0.998 | [3] 0.975 | P. vulgatus RND KO 1.01 | P. vulgatus WT 1.02 | [4] 0.993 | [5] 0.956

C=CCC1(CC(C)C)C(=O)NC(=O)NC1=O [Butalbital]
inactive: [1] 0.978 | [2] 1 | Shigella flexneri 0.999 | Vibrio cholerae 1.02 | [3] 1 | P. vulgatus RND KO 0.99 | P. vulgatus WT 0.998 | [4] 0.992 | [5] 1.01
